Results filed as inconclusive are left out. Activity calls are given as the source filed them. The call rests on the fitted dose curve; in most records, active means well fitted cell-killing curve with a large enough effect in the repeat runs; inconclusive means weak or mixed curves, or effect the other way; inactive means flat fitted curve, though single readings scatter.
Test: qHTS RealTime-Glo MT Cell Viability Assay in HEK293 cells - 40 hour (AID 1224874); further: nearly all actives have a fitted effect of over 50% in size
Conditions: RealTime-Glo luminescence; max response: hits give low values
From the text: U.S. Tox21 Program National Center for Advancing Translational Sciences [NCATS] NIH Chemical Genomics Center [NCGC] U.S. Environmental Protection Agency [EPA] National Institutes of Environmental Health Sciences [NIEHS] National Toxicology Program [NTP] U.S. Food and Drug Administration [FDA] Tox21 Assay Overview: Measure of cell viability is critical in the cell-base assay. Analysis of cell viability is necessary for the characterization of cell responses to cytotoxic drugs and environmental stress. A RealTime-Glo MT Cell Viability Assay to monitor cell viability in real time of continues cell culture during 40 hours of compound treatment was used to screen Tox21 10K library compounds in Hek293 cells. The RealTime-Glo MT Cell Viability Assay is a nonlytic, homogeneous, bioluminescent method to measure cell viability in real time using a simple, plate-based method. The assay involves adding NanoLuc luciferase and a cell-permeant prosubstrate to cells in culture. Viable cells reduce the proprietary prosubstrate to generate a substrate for NanoLuc luciferase. This substrate diffuses from cells into the surrounding culture medium, where it is rapidly used by the NanoLuc Enzyme to produce a luminescent signal. The signal correlates with the number of viable cells, making the assay well suited for cytotoxicity studies.
Tox21 Assay Protocol Summary: The mixture of Hek293 cell suspension and reagents were dispensed at 600cells/6 ul/well in 1536-well tissue culture treated black solid bottom plates using a Multidrop dispenser. After the assay plates were incubated at a 37 C/5% CO2 incubator for 5 hours, 23 nL of compounds dissolved in DMSO, positive and negative controls was transferred to the assay plate by a pintool work station. The plates were incubated at 37 C for 40 hours. The luminescence intensity were measured at 0h, 8h, 16h, 24h, 32h and 40h time points using ViewLux plate reader during compound treatment.
On the % scale 0 is the no-effect control and ±100 the full control effect; potency means the concentration at half of the fitted maximal effect.

Row | Structure (SMILES) | max response | Potency
1 | CCOCCOC(=O)/C=C/c1ccc(OC)cc1 | 4.37% (inactive) | 
2 | COc1cc(C(=S)N2CCOCC2)cc(OC)c1OC | 4.79% (inactive) | 
3 | COC(=O)[C@@H]1[C@H]2C[C@H]3c4[nH]c5ccccc5c4CCN3C[C@@H]2CC[C@@H]1O | -22.3% (inactive) | 
4 | Nc1cccc(O)c1 | 3.53% (inactive) | 
5 | CC(C(=O)O)c1ccc2c(c1)CC(=O)c1ccccc1S2 (stereo not given) | -2.02% (inactive) | 
6 | CC(CC=O)CCCC(C)(C)O (stereo not given) | 3.36% (inactive) | 
7 | C=Cc1ccccn1 | -0.127% (inactive) | 
8 | CC(C)N(c1ccccc1)C(C)C | 4.56% (inactive) | 
9 | C[C@H](N)[C@H](O)c1cccc(O)c1 | -0.629% (inactive) | 
10 | CC(CO)c1ccccc1 (stereo not given) | -0.132% (inactive) | 
11 | O=C1c2ccccc2C(=O)N1CCl | 1.28% (inactive) | 
12 | Cc1ccc2c(c1)OCC(=O)CO2 | -8.18% (inactive) | 
13 | NS(=O)(=O)c1ccc(NC(=O)CCC(=O)O)cc1 | 3.03% (inactive) | 
14 | CC(=O)c1sc(C)nc1C | -23.3% (inactive) | 
15 | O=C1c2ccccc2C(=O)C1c1ccccc1 | 3.3% (inactive) | 
16 | CC[C@H](C)C(=O)O[C@H]1C[C@H](O)C=C2C=C[C@H](C)[C@H](CC[C@@H](O)C[C@@H](O)CC(=O)O)[C@H]21 | 13.5% (inactive) | 
17 | CC(=O)OC(C)OC(=O)C(C)c1ccc(-c2ccccc2)c(F)c1 (stereo not given) | 3.38% (inactive) | 
18 | CC(C)(C)NC(N)=O | 1.11% (inactive) | 
19 | CCCCOCCOC(=O)COc1nc(Cl)c(Cl)cc1Cl | 7.86% (inactive) | 
20 | CN1CCN(CC(=O)N2c3ccccc3C(=O)Nc3cccnc32)CC1 | 6.66% (inactive) | 

Row | Structure (SMILES) | max response | Potency
21 | CC(=O)/C=C/C1C(C)=CCC(C)C1(C)C (stereo not given) | 1.21% (inactive) | 
22 | CCCOC(=O)C(C)O (stereo not given) | -7.32% (inactive) | 
23 | CC(CN)CC(C)(C)CCN (stereo not given) | 6.3% (inactive) | 
24 | CCCCCCCCOS(=O)(=O)O | 2.61% (inactive) | 
25 | O=C1c2cccc3c2[C@H](CCC3)CN1[C@@H]1CN2CCC1CC2 |  | 6.01 µM (active)
26 | COCCOCCOCCOCCOCCO | 0.969% (inactive) | 
27 | COc1ccc(-c2cc(=O)c3c(O)cc(O[C@@H]4O[C@H](CO[C@@H]5O[C@@H](C)[C@H](O)[C@@H](O)[C@H]5O)[C@@H](O)[C@H](O)[C@H]4O)cc3o2)cc1O | 1.76% (inactive) | 
28 | N[C@@H](COP(=O)(O)O)C(=O)O | 7.08% (inactive) | 
29 | CN(CCOc1ccc(NS(C)(=O)=O)cc1)CCc1ccc(NS(C)(=O)=O)cc1 | -0.0536% (inactive) | 
30 | CCOC(=O)CC(=O)c1ccccc1 | 10.1% (inactive) | 
31 | CC(C)CC(C)CC(C)CC(C)COC(=O)c1ccccc1C(=O)OCC(C)CC(C)CC(C)CC(C)C (stereo not given) | 4.21% (inactive) | 
32 | BrCCCCCBr | 19.9% (inactive) | 
33 | CC(C)(C)c1n[nH]c(=S)n(N)c1=O | 2.54% (inactive) | 
34 | CC(S)C(=O)NCC(=O)O (stereo not given) | 11.2% (inactive) | 
35 | On1nnc2ccccc21 | -15.2% (inactive) | 
36 | CCCCCOC(=O)CCC | -0.243% (inactive) | 
37 | NCCN1CCOCC1 | 1.04% (inactive) | 
38 | CCCC/C=C/C=C\C=O | 0.84% (inactive) | 
39 | NS(=O)(=O)c1cc2c(cc1Cl)CN(C1CCCCC1)C2=O |  | 9.52 µM (active)
40 | C=C(C)C(=O)OCC(C)(C)COC(=O)C(=C)C | 2.01% (inactive) | 

— PubChem BioAssay (Tox21)
